# Reference: PubChem BioAssay (NCATS)
# Results filed as inconclusive are left out. A call without a number means that no potency is given here. Calls of active or inactive are those of the source. Calls follow the shape of the dose curve; as a rule, active = well fitted inhibition curve with a large enough effect; inconclusive = small, poorly fitted or top-dose-only effect; inactive = no such curve, though single readings can be large or run the other way.
# Biological target: Retinaldehyde dehydrogenase 3 (Homo sapiens) (UniProt P47895)
# Assay: qHTS for Inhibitors of the Aldehyde Dehydrogenase Family (ALDH1A3) Primary screen (AID 2061315)
# Conditions: ALDH inhibition qHTS; series mostly up to 56 µM
row,SMILES,Potency
1,CCCn1c(-c2ccc(F)cc2)nc2c(NCCN3CCOCC3)nc(C)nc21,inactive
2,Cc1ccc(OCCn2c(CCNC(=O)c3ccc(Br)cc3)nc3ccccc32)cc1,inactive
3,CCN(Cc1ccccc1)c1ccc(Br)cn1,inactive
4,O=C(Nc1ccc(-c2cccnc2)nc1)c1cccs1,inactive
5,N#Cc1ccc(NS(=O)(=O)c2ccc(NC(=O)Cc3ccc(Cl)c(Cl)c3)cc2)cc1,inactive
6,N[C@@H](Cc1ccc(O[S+](=O)([O-])c2cccc3cnccc23)cc1)C(=O)N1CCN(c2ccccc2)CC1,inactive
7,COc1cccc(-n2cnc3cc(C(=O)N4CCCCC4)ccc32)c1,inactive
8,O=C1CCc2cc(S(=O)(=O)Nc3cccnc3)ccc2N1,inactive
9,COc1ccccc1C1=Nn2c(nnc2-c2ccccc2C)SC1,inactive
10,N#Cc1cc(NC(=O)Nc2cccc(-c3ccncc3)n2)ccc1Cl,inactive
11,CC(=O)Nc1cc2c(s1)CNCC2,inactive
12,Cn1c2cc(C(=O)O)sc2c2cnn(Cc3ccccc3F)c(=O)c21,inactive
13,CN1C(=O)NC(c2ccccc2Cl)C2=C1CCCC2=O (stereo not given),inactive
14,O=C(O)c1cccc(S(=O)(=O)N2CCN(S(=O)(=O)c3ccc4c(c3)OCCO4)CC2)c1,inactive
15,O=S(=O)(Nc1ccc(S(=O)(=O)Nc2nccs2)cc1)c1ccc2ccccc2c1,inactive
16,CCCn1c(C)nc2c(NCCCN(C)C)nc(C)nc21,inactive
17,COc1cccc(NC(=S)N2CCN(c3ccc4ccccc4n3)CC2)n1,inactive
18,Cc1cnc(-c2ccccc2C2COC2)nc1NCC1CCN(c2cccnc2)CC1,inactive
19,Cc1cc2c(s1)c1cnn(Cc3ccc(OC(F)F)cc3)c(=O)c1n2C,inactive
20,Cc1cc(NC(=O)c2ccc(C)c(Nc3nccc(-c4cccnc4)n3)c2)cc(-n2cnc(C)c2)c1,inactive

row,SMILES,Potency
1,c1nc(NCC2CCCC2)c2cc(-c3ccc4c(c3)OCO4)ccc2n1,inactive
2,Cn1c2cc(Br)sc2c2cnn(Cc3c(F)cccc3F)c(=O)c21,inactive
3,Cc1cccc(-c2ccc3ncnc(NCc4cccs4)c3c2)c1,inactive
4,NC(=O)C1CCN(c2nc(-c3cccs3)cs2)CC1,inactive
5,Cc1ccc(C2=NN(CC(=O)N(C)C(C)c3ccco3)C(=O)C2)cc1 (stereo not given),inactive
6,O=S(=O)(c1cccc(F)c1)N1CCN(S(=O)(=O)c2ccc3c(c2)OCCO3)CC1,inactive
7,O=C(CNC(=O)c1ccc(-c2ccccc2)cc1)OC(C(=O)Nc1cc(C(F)(F)F)ccc1Cl)c1ccccc1 (stereo not given),inactive
8,C=C1C(=O)OC2/C=C(\COC(C)=O)CC/C=C(\C=O)CC(OC(=O)CC(C)C)C12 (stereo not given),inactive
9,O=C(OCC#CCSc1nnc(-c2cccc3ccccc23)o1)c1cccc(F)c1,inactive
10,CCc1ccc(S(=O)(=O)Nc2cnccc2C(=O)Nc2nc(-c3ccccc3)cs2)cc1,inactive
11,OC[C@H]1O[C@@H](O[C@H]2[C@H](OCCc3ccccc3)O[C@H](CO)[C@@H](O)[C@@H]2O)[C@H](O)[C@@H](O)[C@@H]1O,inactive
12,Cc1cc(C)n2ncc(C(=O)N3CCCC3)c2n1,inactive
13,COc1cccc(CNc2ccc(S(=O)(=O)Nc3ccccc3)cc2)c1O,inactive
14,CC(C)(C)OC(=O)CC(=O)NNC(=O)c1cc2ccccc2[nH]1,inactive
15,O=C1c2ccccc2C(=O)N1c1cncc2ccccc12,inactive
16,Cc1cnc(-c2ccccc2OC(C)C)nc1NCc1ccc(-n2ccnn2)cc1,inactive
17,Cc1cc(F)ccc1S(=O)(=O)Nc1cnccc1C(=O)Nc1nc(-c2ccccc2)cs1,inactive
18,O=C(Nc1nc(-c2ccccc2)cs1)c1ccncc1NS(=O)(=O)c1ccccc1,inactive
19,O=C(O)c1ccc(O)c2ncc(-c3cccc(N4CCOCC4)c3)cc12,inactive
20,Cc1cc(C)n2ncc(C(=O)NC3CCCCC3)c2n1,inactive
